In PubChem BioAssay AID540303 (National Center for Advancing Translational Sciences (NCATS), 2011):
The whole screen tested about 330,000 compounds, of which about 1,000 (0.3%) were called active. Another 3% or so got no clear call; they are omitted. The full list was thinned out, with actives kept by preference. Unmarked numbers belong to inactive results. The call rests on the fitted dose curve; in most records, active means well fitted inhibition curve with a large enough effect; inconclusive means small, poorly fitted or top-dose-only effect; inactive means no such curve, though single readings can be large or run the other way; tested in mouse RAW 264.7 cells.
On the % scale 0 is the no-effect control and ±100 the full control effect; potency means the concentration at half of the fitted maximal effect.

Assay: qHTS for Inhibitors of Cell Surface uPA Generation; further: nearly all actives have a fitted effect of over 55% in size
Conditions: cell surface uPA generation assay; series mostly up to 38.3 µM; activity change, negative = inhibition: at the top concentration
From the text: The overall objective of this project is to perform a quantitative high throughput screen (qHTS) to identify novel compounds that inhibit the generation of cell surface urokinase activity. The urokinase plasminogen activator (uPA) is one of the two primary endogenous systems that mediate plasminogen activation into plasmin. Members of this system, including uPA and its receptor (uPAR), are overexpressed in several malignant tumors. This system plays a major role in adhesion, migration, invasion and metastasis of cancer cells. Small molecule inhibitors of the uPA system will serve as probes to understand the molecular mechanisms of the uPA cascade and better understanding the microenvironmental circumstances that facilitate the activation of plasminogen by uPA, and finally may provide novel candidate agents for anticancer drug therapy.
[…] […] Upon inhibition of the uPA activation cascade, the subsequent cell surface uPA activity-dependent translocation of LF into the cytoplasm is inhibited. ATP-Lite is used to measure intracellular ATP concentrations, which remain increased if LF entry into the cytoplasm is inhibited. This validation assay was performed using a small set of validation compounds.
NIH Chemical Genomics Center [NCGC]
NIH Molecular Libraries Probe Centers Network [MLPCN]
Assay Submitter (PI): Thomas Bugge, National Institute of Dental and Craniofacial Research, NIH
Cultured RAW 264.7 were dispensed into 1536-well clear bottom, white walled tissue culture plates at a density of 4000 cells/well and were incubated overnight (12-16 h) at 37 C in a 5% CO2 incubator. Serially diluted compounds in 23 nl DMSO were added to cells. […] Compound and reagent-treated plates were incubated for 24 h at 37 C in a 5% CO2 incubator. Perkin Elmer ATPlitetrade mark 1 step (3 ul) was then added to each well. Luminescence was detected using a Perkin Elmer ViewLuxtrade mark plate reader.
1.Dispensing RAW 264.7 cells into 1536-well, white walled tissue culture plates at a density of 4000 cells/well (4 uL).
2.Incubation at 37 C in a 5% CO2 incubator overnight.
3.Serially diluting compounds (1:5 serial dilution; 0.0024 uM to […] final concentration) in 23 nl DMSO.
5.Incubating the compound and reagent-treated plates for 24 hours at 37 C in a 5% CO2 incubator.
6.Adding ATP-Lite (3 ul).
7.Reading plates by ViewLux with an exposure length of 5 seconds.
With `CCOc1ccc(-c2cc(C)[n+](CCN(CC)CC)c(-c3ccc(OCC)cc3)c2)cc1` the Potency was 3.55 µM (active).
For `C=C(C)C1(CCCC)C(=O)NC(=S)NC1=O`, the “activity change, negative = inhibition” value was 2.2%.
With `CCOC(=O)C1(c2ccccc2)CCN(CC(O)c2ccc(NC(C)=O)cc2)CC1` (stereo not given) the “activity change, negative = inhibition” value was -1.41%.
With `CC1=CC(=Cc2sc3ccccc3[n+]2C)C=C(C)O1` the Potency was 5.01 µM (active).
For `CC(=O)OC1C2(CC3N4C(=O)C5(CO)SSC4(CC31O)C(=O)N5C)OC(C)C(C)(C)C2=O` (stereo not given), the “activity change, negative = inhibition” value was -9.77%.
For `CC12CCC3C(CCC4CC(=O)CCC43C)C1CC(=NO)C2=O` (stereo not given), the “activity change, negative = inhibition” value was -4.31%.
In the case of `CC1C(=O)OC2CCN3CC=C(COC(=O)C(C)(O)C1(C)O)C23` (stereo not given), the “activity change, negative = inhibition” value is reported as -1.98%.
With `Cc1cc(C)c2c(c1)NP(=S)(c1ccccc1)N2` (stereo not given) the “activity change, negative = inhibition” value was -3.79%.
With `CC1CCCN1CCC(C(N)=O)(c1ccccc1)c1ccccc1` (stereo not given) the “activity change, negative = inhibition” value was 4.44%.
With `CC1(c2cccc([N+](=O)[O-])c2)CC(C)(C)N(C(=O)c2ccccc2)c2ccccc21` (stereo not given) the “activity change, negative = inhibition” value was 52.7%.
